Assay outcomes: PubChem BioAssay, The Scripps Research Institute Molecular Screening Center
TLR4 MyD88 comp: blocks binding of human TLR4 to MyD88 | O00206+Q99836 | HeLa CL3-4 TLR4/MyD88 BLA complementation, FRET ratio | inhibition, % at 8.4 µM | actives 0.18% (n = 200,000) | AID 861; in the data active = inhibition above about 25%
IDE cell activ: IDE (human) activation, cell-based; HEK cells, FAbeta-B cleavage, fluorescence polarization; 0% vehicle, 100% cell-free pure enzyme wells; actives 0.073% (n = 340,000); activation, % at 5.96 µM;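 active = activation above the mean of all tested compounds plus 3 SD, set per screening campaign, cut at about 17% in these data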
NOD2 RIPK2 PPI: blocks binding of human NOD2 to RIPK2; O43353; CHO BLA complementation NOD2-RIPK2, CCF4 ratio; inhibition, % at 4.98 µM; actives 0.38% (n = 360,000); AID 624267; in the data active = inhibition above about 21%
IDE inh: cellular human IDE inhibition. HEK cells, FAbetaB cleavage, fluorescence polarization. P14735. AID 434962. actives 0.41% (n = 320,000). inhibition, % at 5.59 µM;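 active = percent inhibition above the average of all tested compounds plus 3 SD, set per screening campaign, cut at about 16% in these data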;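 also: IDE supplied by intact live HEK cells; FP after avidin binding of uncleaved biotin substrate so inhibition keeps polarization high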
TLR9-MyD88 inh: inhibitors of human TLR9-MyD88 binding | actives 0.21% (n = 340,000) | Q9NR96+Q99836 | inhibition, % at 4.98 µM | CHO BLA complementation TLR9-MyD88, CCF4 FRET ratio | AID 504734;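 active = inhibition above the mean over all tested compounds plus 3 SD, cut at about 21% in these data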
IDE inh confirm: confirmation of human insulin-degrading enzyme inhibitors in cells. shares compounds with IDE inh. HEK cells, FAbetaB cleavage, fluorescence polarization. inhibition, % at 5.59 µM. actives 51% (n = 1,200);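 active = mean inhibition across triplicate wells above the cutoff set by the earlier primary insulin-degrading enzyme screen, cut at about 16% in these data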
HEK cytotox: counter-screen for IDE inhibitors: cytotoxicity in HEK cells | shares compounds with IDE inh | HEK293 cytotoxicity, ATP luminescence | inhibition, % at 5.59 µM | actives 28% (n = 1,200) | AID 449730; in the data active = inhibition above about 22%
Hits are given with their value; . = inactive; / = no result shown. Compounds with a hit are over-represented: about 0.86% of the library has one in this group of screens.

SMILES	TLR4 MyD88 comp	IDE cell activ	NOD2 RIPK2 PPI	IDE inh	TLR9-MyD88 inh	IDE inh confirm	HEK cytotox
O=C(O)COc1cccc2nsnc12	.	.	.	.	.	/	/
CCc1c(C)nc2c(C)cccc2c1SCCC#N	.	.	.	.	.	/	/
COc1c(/C=N/Nc2ccc([N+](=O)[O-])cc2[N+](=O)[O-])c(C)nn1-c1ccccc1	.	.	.	.	.	/	/
Cc1ccc2[nH]c3c(Cl)ncnc3c2c1	/	/	.	.	/	/	/
CC(C)c1ccc(NC(=O)CSc2nnc(-c3ccccn3)n2C)cc1	.	.	.	19	.	.	.
O=S(=O)(Nn1c(O)c(C=C2N=c3ccccc3=N2)sc1=S)c1ccccc1	/	.	.	.	.	/	/
COc1ccccc1CN1C[C@@H]2C[C@@H](c3ccc4nsnc4c3)N3CCC[C@@]23C1=O	.	.	.	19.4	.	.	.
C=CCN1C(=O)[C@@H]2Cc3c([nH]c4ccccc34)C(c3cc(OC)c(OC)c(OC)c3)N2C1=S (stereo partly drawn)	/	.	.	.	.	/	/
CN1CCN(C2=C(Cl)C(=O)C(c3cnc(N4CCCCC4)s3)=C(Cl)C2=O)CC1	.	.	.	23	.	.	119
Cc1cc(C)c2c(=O)n(CC(=O)NCCCN3CCOCC3)sc2n1	.	.	.	22	.	20	.
COc1cc2cc(C(=O)N/N=C/c3ccccc3Cl)[nH]c2cc1OC	/	.	.	17	.	.	.
COc1ccc(/C=C/C(=O)NC(=S)Nc2ccc(S(N)(=O)=O)cc2)cc1	/	.	.	.	.	/	/
O=C1CC(=O)N(Cc2ccco2)C(=S)N1	.	.	.	.	.	/	/
COc1cccc(NC(=O)N2CCN(c3nc(-c4cccc(OC)c4)cs3)CC2)c1	/	.	.	19.0	.	.	29.7
CC(=O)c1ccc(N2CCN(C(=O)/C=C/c3ccc(S(=O)(=O)NCc4ccco4)cc3)CC2)cc1	.	.	.	21.0	.	.	48.9
Clc1ccc(C2=CC(c3ccco3)n3ncnc3N2)cc1 (stereo not drawn)	.	.	.	.	.	/	/
COc1c(/C=N/NC(N)=S)c(C)nn1-c1ccccc1	.	.	.	21.8	.	.	.
CC1(C)S/C(=N/N=C/c2cccs2)NC1=O	.	.	.	.	.	/	/
O=C(N/N=C\c1c(O)ccc2ccccc12)c1ccc(Cn2cccn2)o1	.	.	.	41.9	.	62.9	67.7
Cc1ccc2nc(-c3ccc(NC(=O)c4ccco4)cc3)[nH]c2c1	.	.	.	17	.	.	.
S=C(NCc1ccco1)N1CCN(c2nc(-c3ccccc3)cs2)CC1	.	.	.	17.6	.	.	.
C[C@H](CO)N1C[C@H](C)[C@H](CN(C)C)Oc2ccc(NS(=O)(=O)c3ccc(F)cc3)cc2CC1=O	/	.	.	.	.	/	/
CCCCNC(=O)COC(=O)c1c2c(nc3ccccc13)CCC2	/	.	.	.	.	/	/
CCc1ccc(C2C(C(=O)O)c3ccccc3C(=O)N2C)cc1 (stereo not drawn)	.	.	.	.	.	/	/
COC1=CC(=Cc2c(N)n3nc(CC(=O)N4CCOCC4)sc3nc2=O)C=C(OC)C1=O	/	.	.	121	.	26	.
SMILES	TLR4 MyD88 comp	IDE cell activ	NOD2 RIPK2 PPI	IDE inh	TLR9-MyD88 inh	IDE inh confirm	HEK cytotox
COC(=O)C(C)(C)ONC(=O)Nc1ccc(Br)cc1	.	.	.	.	.	/	/
O=C1Nc2ccccc2/C1=C/c1cnc(-c2ccccc2)[nH]1	/	.	.	32	.	30	.
CCOC(=O)c1ccc(/C=C2/C=C(c3ccccc3)N(c3ccc(Cl)c(C(=O)O)c3)C2=O)cc1	.	.	.	17	.	44	84
Clc1ccc2[nH]c3c(NCCN4CCOCC4)ncnc3c2c1	.	.	.	19	.	.	.
Cc1sc2nc(C(C)C)nc(SCC(=O)N3CCN(C(=O)c4ccco4)CC3)c2c1C	.	.	.	.	.	/	/
COC(=O)Cn1c(=NC(=O)c2cc(OC)cc(OC)c2)sc2cc(OC)ccc21	.	.	.	16	.	.	.
COc1ccc(OCc2cc(C(=O)N3CCSCC3)no2)c(Cl)c1	/	.	.	18.4	.	.	.
C#CCN1C(=O)S/C(=C/C=C/c2ccc(N(C)C)cc2)C1=O	.	.	.	41	.	57	27
c1ccc2c(c1)[nH]c1c(N3CCCC3)ncnc12	.	.	.	16.1	.	.	49.0
C#CCOCCOCCOCCNc1nc(N2CCN(C(=O)[C@H]([C@@H](C)CC)n3cc([C@@H](N)CC(C)C)nn3)CC2)nc(N2CCN(C(=O)[C@H](Cc3ccc(O)cc3)n3cc([C@@H](N)C(C)CC)nn3)CC2)n1 (stereo partly drawn)	.	.	.	16	.	.	.
O=C(O)c1ccc(-c2ccc(/C=N/Nc3ccc([N+](=O)[O-])cc3)o2)cc1	/	.	.	21.5	.	41.0	.
Cc1cc(C)cc(NC(=O)Nc2cc(-c3ccccc3)nn2C)c1	/	.	.	.	.	/	/
CNC(=O)c1sc(N2N=C3/C(=C\c4ccccc4)CCCC3C2c2ccccc2)nc1C (stereo not drawn)	/	.	.	/	.	/	/
O=C1Nc2ccccc2C1Cc1ccccc1 (stereo not drawn)	/	.	.	.	.	/	/
COC(=O)c1ccc(CN2CCC(Oc3cccc(C(=O)N4CCCC4)c3)CC2)cc1	/	.	.	.	.	/	/
COc1ccc(Cl)cc1NC(=O)CSc1nnc(CN2CCOCC2)n1-c1ccc(Cl)cc1	.	.	.	17.8	.	.	.
Cc1cc(N2CCN(C(c3ccccc3)c3ccccc3)CC2)n2ncnc2n1	.	.	.	.	.	/	/
N/C(=N\OC(=O)c1cccc(C(F)(F)F)c1)c1cnccn1	/	.	.	.	.	/	/
CCN1CCN(CC(=O)N2N=C(c3cccs3)CC2c2ccc(OC)c(OC)c2)C(=O)C1=O (stereo not drawn)	.	.	.	.	.	/	/
COC(=O)c1ccc2c(c1)C(=O)/C(=C/c1ccc(O)cc1)O2	.	.	.	55	.	86	.
COc1cc(/C=C2\CCc3c2nc2ccccc2c3C(=O)O)cc(OC)c1OC	/	.	.	.	.	/	/
COC(=O)CN=Cc1c(C)[nH]n(-c2ccccc2)c1=O	.	.	.	.	.	/	/
Cc1[nH]n(-c2ccccc2)c(=S)c1C=NCCCN=Cc1c(C)[nH]n(-c2ccccc2)c1=S	.	.	.	32	.	.	123
C=CCN1C(=O)[C@@H]2Cc3c([nH]c4ccccc34)C(c3ccc(O)cc3)N2C1=S (stereo partly drawn)	/	.	.	25	.	.	22
Cc1ccc(-c2nc3ccccc3[nH]2)cc1NC(=S)NC(=O)c1ccccc1Br	.	.	.	18	.	.	31
SMILES	TLR4 MyD88 comp	IDE cell activ	NOD2 RIPK2 PPI	IDE inh	TLR9-MyD88 inh	IDE inh confirm	HEK cytotox
O=C1NC(=S)SC1=Cc1cccs1	/	.	.	/	.	/	/
O=C(COC(=O)c1ccc[n+]([O-])c1)Nc1cc([N+](=O)[O-])ccc1Cl	/	.	.	.	.	/	/
CC(=O)N1CCC(C(=O)N2c3ccccc3N=C(c3ccc(C(F)(F)F)cc3)C2C(=O)NC(C)(C)C)CC1 (stereo not drawn)	/	/	.	/	/	/	/
Cc1ccc(OCC(=O)Nc2cccc(S(=O)(=O)NC3=NCCCCC3)c2)cc1C	/	.	.	.	.	/	/
CN(C)S(=O)(=O)c1cccc(-c2nn(-c3ccccc3)cc2/C=C2\SC(=S)NC2=O)c1	.	.	.	25.6	.	.	23.1
Cc1cc(=O)oc2c3c(cc(OCC(=O)NCc4ccncc4)c12)OC(C)(C)CC3	/	.	.	22	.	.	24
CC(C)c1ccc(NC(=O)CSc2nnc(CN3CCOCC3)n2C)cc1	/	.	.	17	.	.	.
